Data as given in paper PMC5540273 (PLoS ONE, 2017).

Columns and labels:
Conditions in all cases: concentration: 1 μM, replicates: in singlicate; n = 1
[1] = test system: JAK1(JH2domain-pseudokinase)
[2] = test system: JAK2(JH1domain-catalytic)
[3] = test system: JAK3(JH1domain-catalytic)
JNK1 = test system: T1, JNK1
T1 construct: gene MAPK8

JNK2 = test system: T2, JNK2
T2 construct: gene MAPK9

JNK3 = test system: T3, JNK3
T3 construct: gene MAPK10

KIT-autoinhibited = test system: KIT-autoinhibited
KIT = test system: KIT
LATS1 = test system: LATS1
LATS2 = test system: LATS2
LCK = test system: LCK
LIMK1 = test system: LIMK1
LIMK2 = test system: LIMK2
LKB1 = test system: T4, LKB1
T4 construct: gene STK11

LOK = test system: T5, LOK
T5 construct: gene STK10

LRRK2 = test system: LRRK2
LTK = test system: LTK
LYN = test system: LYN
LZK = test system: T6, LZK
T6 construct: gene MAP3K13

MAK = test system: MAK
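Also: KINOMEscan kinase panel screen.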

Structure (SMILES)	%Inh [1]	%Inh [2]	%Inh [3]	%Inh (JNK1)	%Inh (JNK2)	%Inh (JNK3)	%Inh (KIT-autoinhibited)	%Inh (KIT)	%Inh (LATS1)	%Inh (LATS2)	%Inh (LCK)	%Inh (LIMK1)	%Inh (LIMK2)	%Inh (LKB1)	%Inh (LOK)	%Inh (LRRK2)	%Inh (LTK)	%Inh (LYN)	%Inh (LZK)	%Inh (MAK)
NCCCC(NC(=O)c1cc(Br)c(-c2ccnc3[nH]ccc23)s1)c1ccccc1.O=C(O)C(F)(F)F.O=C(O)C(F)(F)F (stereo not drawn) [GSK1287544]	0%	91.3%	87%	36%	22%	19%	0%	22%	66%	89%	9%	6%	6%	0%	0%	42%	0%	0%	0%	34%
COc1ccc(CNC(=O)NC2CCN(c3ccnc(Nc4ccc(F)cc4)n3)CC2)cc1 [GSK1379788]	0%	9%	0%	11%	5%	0%	0%	19%	7%	8%	8%	0%	0%	4%	0%	0%	1%	0%	25%	24%
Cl.NC(=O)c1cccc(Nc2nccc(Nc3ccc(Oc4c(Cl)cccc4Cl)c(Cl)c3)n2)c1 [GW659009]	0%	72%	0%	26%	5%	1%	0%	17%	0%	0%	54%	12%	0%	0%	49%	17%	80%	34%	0%	27%
COc1cc(Nc2ncc3c(C)nc(-c4cc5ccccc5[nH]4)n3n2)cc(OC)c1OC [GW869516]	98.5%	54%	11%	11%	0%	0%	22%	72%	0%	0%	71%	0%	4%	0%	8%	0%	0%	26%	0%	0%
Cl.Cl.NCC(NCc1ccc(-c2ccnc3[nH]ccc23)s1)c1ccccc1 (stereo not drawn) [GSK1321565]	0%	96.9%	100%	24%	14%	4%	0%	25%	62%	95%	16%	0%	20%	82%	29%	10%	31%	0%	40%	0%
CCCCc1nn2ncccc2c1-c1ccnc(Nc2ccc(N3CCN(C)CC3)cc2)n1 [GW684941]	4%	87%	27%	95.1%	98.9%	97.6%	97%	100%	0%	0%	99.1%	70%	97%	0%	60%	60%	0%	83%	28%	20%
Nc1ncc(-c2cccnc2)c2scc(-c3ccc4c(c3)CCN4C(=O)Cc3ccccc3)c12 [GSK683281]	1%	14%	0%	22%	37%	9%	7%	98.5%	0%	19%	70%	22%	36%	10%	75%	0%	50%	45%	0%	28%
C[C@@H](Oc1cc(-n2cnc3cc(-c4ccnc(NCCS(C)(=O)=O)c4)ccc32)sc1C(N)=O)c1ccccc1Cl [GSK907232]	0%	50%	66%	0%	10%	1%	0%	80%	0%	0%	67%	0%	4%	0%	99.1%	44%	0%	0%	0%	0%
Cl.c1ccc(-c2ccc3c(Nc4ccc5[nH]ccc5c4)ccnc3c2)nc1 [GW440138]	0%	24%	0%	0%	7%	2%	1%	100%	0%	17%	70%	0%	0%	0%	51%	0%	18%	47%	39%	1%
